SUMO1-SIM PPI = modulators of SUMO1 protein-protein interactions, primary screen, biochemical, uHTS | Small ubiquitin-related modifier 1 (Homo sapiens), P63165 | SUMO1 binding to a labelled peptide, TR-FRET, 1 h | inhibition, % at 20 µM | hit rate 0.33% among 360,000 | AID 602429, 2012; in the data active means inhibition above about 37%
Neddylation inh = inhibitors of cullin neddylation, primary screen, biochemical, TR-FRET, uHTS, NAE and Ubc12; NEDD8-conjugating enzyme Ubc12 (Homo sapiens) + NEDD8-activating enzyme E1 regulatory …; inhibition, % at 25 µM; hit rate 0.58% among 360,000; AID 651699, 2012; in the data active means inhibition above about 36%
ATG4B inh = ATG4B protease inhibitors, primary screen, biochemical, fluorescence, uHTS. hit rate 0.51% among 340,000. ATG4B cleavage of LC3-PLA2, NBD-HPC fluorescence, 1 h. AID 504462, 2011. inhibition, % at 8.33 µM. Cysteine protease ATG4B (Homo sapiens), Q9Y4P1
Rin1-Abl PPI inh = inhibitors of Rin1-Abl protein binding, primary screen, biochemical, TR-FRET. Tyrosine-protein kinase ABL1 (Homo sapiens) + Ras and Rab interactor 1 (Homo sapiens), …. inhibition, % at 7.35 µM. hit rate 0.4% among 360,000; in the data active means inhibition above about 5%, passing the limit was not always enough
Target sequence (P00519 whole entry, looked up): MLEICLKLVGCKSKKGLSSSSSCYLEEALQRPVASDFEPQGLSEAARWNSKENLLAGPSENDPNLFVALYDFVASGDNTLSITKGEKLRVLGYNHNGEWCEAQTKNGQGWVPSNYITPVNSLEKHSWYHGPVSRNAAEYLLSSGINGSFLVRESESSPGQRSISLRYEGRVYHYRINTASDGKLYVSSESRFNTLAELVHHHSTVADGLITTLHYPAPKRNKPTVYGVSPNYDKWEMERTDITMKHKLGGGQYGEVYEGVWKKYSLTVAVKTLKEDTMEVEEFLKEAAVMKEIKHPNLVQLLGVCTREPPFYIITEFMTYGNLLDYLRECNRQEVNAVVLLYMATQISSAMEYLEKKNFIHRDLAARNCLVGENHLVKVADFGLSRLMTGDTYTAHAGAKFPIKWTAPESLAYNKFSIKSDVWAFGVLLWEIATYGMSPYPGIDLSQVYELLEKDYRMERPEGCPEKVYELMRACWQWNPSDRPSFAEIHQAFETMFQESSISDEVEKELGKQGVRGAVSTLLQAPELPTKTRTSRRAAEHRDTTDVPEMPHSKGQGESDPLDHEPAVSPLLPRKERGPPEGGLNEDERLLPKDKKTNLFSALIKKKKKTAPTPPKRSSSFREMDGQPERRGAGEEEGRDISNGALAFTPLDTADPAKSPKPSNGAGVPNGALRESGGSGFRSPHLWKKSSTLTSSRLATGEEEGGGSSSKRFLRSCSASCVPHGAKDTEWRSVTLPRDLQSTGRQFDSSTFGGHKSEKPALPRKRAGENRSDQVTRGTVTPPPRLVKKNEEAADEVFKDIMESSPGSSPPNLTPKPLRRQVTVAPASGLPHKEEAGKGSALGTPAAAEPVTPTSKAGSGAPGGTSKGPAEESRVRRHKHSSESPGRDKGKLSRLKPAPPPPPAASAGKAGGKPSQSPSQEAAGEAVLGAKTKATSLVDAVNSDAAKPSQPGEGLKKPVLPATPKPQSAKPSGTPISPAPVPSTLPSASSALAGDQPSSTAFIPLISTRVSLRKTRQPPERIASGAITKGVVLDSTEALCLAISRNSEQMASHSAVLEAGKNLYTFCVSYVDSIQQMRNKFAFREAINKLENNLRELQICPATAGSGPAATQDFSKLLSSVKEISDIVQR
Target sequence (Q13671 whole entry, looked up): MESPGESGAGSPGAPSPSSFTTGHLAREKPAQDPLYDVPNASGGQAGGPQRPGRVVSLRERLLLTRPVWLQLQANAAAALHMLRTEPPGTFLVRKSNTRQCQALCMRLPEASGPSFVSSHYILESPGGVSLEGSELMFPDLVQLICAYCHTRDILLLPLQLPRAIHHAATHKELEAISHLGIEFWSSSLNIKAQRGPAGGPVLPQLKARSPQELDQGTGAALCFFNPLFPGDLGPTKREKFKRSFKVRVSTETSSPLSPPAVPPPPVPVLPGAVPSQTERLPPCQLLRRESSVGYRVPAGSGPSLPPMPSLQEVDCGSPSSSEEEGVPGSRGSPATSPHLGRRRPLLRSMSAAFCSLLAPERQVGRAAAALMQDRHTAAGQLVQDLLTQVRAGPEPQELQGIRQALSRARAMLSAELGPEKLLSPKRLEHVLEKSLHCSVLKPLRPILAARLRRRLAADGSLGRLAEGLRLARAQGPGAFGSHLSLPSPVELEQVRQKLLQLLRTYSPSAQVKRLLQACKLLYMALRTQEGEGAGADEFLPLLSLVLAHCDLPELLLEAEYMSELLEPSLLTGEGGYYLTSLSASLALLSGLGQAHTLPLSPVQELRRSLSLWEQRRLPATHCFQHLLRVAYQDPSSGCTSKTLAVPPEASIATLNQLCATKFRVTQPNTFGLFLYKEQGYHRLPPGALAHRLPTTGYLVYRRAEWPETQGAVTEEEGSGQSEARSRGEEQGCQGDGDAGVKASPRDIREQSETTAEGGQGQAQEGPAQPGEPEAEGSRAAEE
Neddyl inh conf = blockade of NEDD8 conjugation to cullin – biochemical, TR-FRET, single concentration, confirmation | shares compounds with Neddylation inh | TR-FRET cullin neddylation biochemical assay | calls only at 25 µM | hit rate 13% among 1,800;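 further: neddylation substrate is the cullin 1 ring ligase complex with SKP2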
Numbers without * were called inactive; i = inactive; x = no result given; + = active, no number; ! = not confirmed by another sample. An excerpt weighted towards active compounds, which were near 1.7% of everything screened. Unless noted, no stated cut-off is given here; in the data, active means inhibition above about 40%; inactive means the rest.

SMILES	SUMO1-SIM PPI	Neddylation inh	ATG4B inh	Rin1-Abl PPI inh	Neddyl inh conf
CC(C)c1cc(C(=O)OCC(=O)N2CCN(C(=O)c3ccco3)CC2)c(O)c(C(C)C)c1	5	34*	1	-1	i
O=C(Cc1cccc(NC(=O)C2CCCN(C(=O)C3CCCC3)C2)c1)Nc1cccc(C(=O)N2CCCCC2)c1 (centres undefined)	-3	5	-16	-1	x
Nc1nc2c(ncn2[C@@H]2O[C@H](CNCC3=Cc4cc(O)ccc4OC3)[C@@H](O)[C@H]2O)c(=O)[nH]1	-7	-7	x	-3	x
COC(=O)c1cc(=O)nc2sc(-c3cccs3)nn12	-14	49*	-2	-2	i
COc1ccc(C=NNC(=O)c2ccccc2OCc2ccc(F)cc2)c(OC)c1	-4	42*	8	1	i
COc1cccc(-c2cnc3c(NC(C)=O)cc(-c4ccc(C(=O)N5CCOCC5)cc4)cn23)c1	-27	-1	x	-4	x
COC(=O)/C(=C\c1ccc2c(c1)c1ccccc1n2C)NC(=O)c1ccccc1	-5	42*	-18	-2	i
CC1(CO)CCCC1NCCNC1CCCC1(C)CO (centres undefined)	-1	-4	x	3	x
CC/C(=N\Nc1ccnc2cc(Cl)ccc12)c1ccc(O)cc1	-7	41*	-3	1	i
COc1ccc(NC(=O)CSc2nc3nc(-c4cccs4)cc(C(F)(F)F)c3c(=O)[nH]2)c(OC)c1	17	54*	4	-2	i
COc1ccc(/C=C/C(=O)NCCN2CCOCC2)cc1OC	-11	16	-6	-4	x
S=c1[nH]nc(-c2cc(-c3ccccc3)n[nH]2)n1/N=C/C=C/c1ccco1	29	70*	6	2	i
Fc1ccc(Nc2nc(NCc3ccco3)c3ccccc3n2)cc1	-7	43*	9	5	x
CC(C)(C)c1ccc(NC(=O)COC(=O)c2ccc3ncsc3c2)cc1	-3	-41	-14	6	x
S=c1[nH]nc(-c2cc(-c3ccccc3)n[nH]2)n1/N=C/c1c(Cl)cccc1Cl	18	49*	-4	0	i
CC(=O)Nc1ccc2nc(-c3ccccn3)[nH]c2c1	-2	x	-8	-4	x
C[C@H](CO)N1C[C@H](C)[C@@H](CN(C)Cc2ccc(Cl)c(Cl)c2)Oc2c(NC(=O)Cc3ccccc3)cccc2C1=O	11	-26	-20	6	x
CC(=O)Nc1ccc(S(=O)(=O)N2CCN(c3cc(C(F)(F)F)ccn3)CC2)cc1	1	85*	-14	-2	i
CC(C(=O)NC1CCCC1)N1C(=O)c2cccc3cccc1c23 (centres undefined)	-26	38*	2	-6	i
CSc1nc(C)c2c(n1)N(c1ccc(C(C)C)cc1)CC2	56*	-281	6	0	x
Cn1nc(C(C)(C)C)cc1C(=O)N1CCCCC1c1cc(C(=O)Nc2ccc(F)c(Cl)c2)no1 (centres undefined)	0	6	x	2	x
CC(=O)Nc1cc(-c2ccsc2)cn2c(-c3ccc(F)cc3)cnc12	-4	42*	x	-3	i
COc1cc2cc(C(=O)N/N=C/c3ccc(F)cc3)[nH]c2cc1OC	6	40*	-2	1	i
O=C1c2cc(CO)cc(O)c2C(=O)c2c(O[C@@H]3OC(CO)[C@@H](O)[C@@H](O)[C@@H]3O)cccc21 (some centres undefined)	-33	-66	-31	-9	x
O=c1c2[nH]c3ccccc3c2ncn1CCC1=CCCCC1	-1	-15	-12	0	x
SMILES	SUMO1-SIM PPI	Neddylation inh	ATG4B inh	Rin1-Abl PPI inh	Neddyl inh conf
CCOC(=O)C1=CCN(S(=O)(=O)c2ccccc2Cl)C1c1ccccc1 (centres undefined)	4	-3	x	2	x
Cc1cc(C)c2c(N)c(C(=O)c3cccc(Cl)c3)sc2n1	-17	37*	1	-8	i
O=c1oc2cccnc2n1CCS(=O)(=O)c1ccc(F)cc1	0	38*	3	1	i
COc1ccccc1N(C(=O)c1snc(C(N)=O)c1N)C(C(=O)NCc1ccccc1)c1ccc(C)o1 (centres undefined)	-6	x	4	2	x
COc1ccc(/C=N/NC(=O)c2ccc(N(C)S(=O)(=O)c3ccccc3)cc2)c(OC)c1	-2	43*	31	1	i
CCOC(=O)C1=C(COC(=O)/C=C/c2ccc(SC)cc2)NC(=O)NC1C (centres undefined)	-22	51*	0	0	x
O=C(CNC(=O)c1ccccc1Br)N/N=C/c1ccccc1O	-7	40*	-5	-2	i
Nc1c2c(nc3ccn(-c4ccccc4)c(=O)c13)CCCCC2	0	16	-12	-2	x
CC(C)=CCn1c2ccc(NC(=S)NC3CC3)cc2c(=O)n1C	0	x	x	0	x
O=C(O)c1ccc(N=NNc2cccc([N+](=O)[O-])c2)cc1	-19	-30	8	0	x
OC1CCN(c2c3c(nc4cc(-c5ccc(Cl)cc5)nn24)CCC3)CC1	4	40*	-4	0	i
COc1ccc2c(c1)[nH]c1c(Cl)ncnc12	5	40*	3	-2	i
O=C(O)c1sc2cc(C(F)(F)F)cnc2c1-c1cccs1	-6	41*	2	3	+
CC(C)c1ccc(NC(=O)CN(C)C2=NS(=O)(=O)c3ccccc32)cc1	4	-6	x	2	x
c1cn2c(-c3ccoc3)cncc2n1	-3	41*	x	-2	+
C[C@H](CO)N1C[C@H](C)[C@@H](CN(C)Cc2ccccc2)Oc2c(NS(=O)(=O)c3ccccc3)cccc2C1=O	2	1	-4	1	x
CCOC(=O)COc1nc(C)c(Br)c(OC)n1	61*	3	13	0	x
Cc1cc(N2CCCC2)nc2ccc(NC(=S)NC(C)C)cc12	3	x	2	-13	x
Cc1cccc(CSc2cccc3cccnc23)c1	-8	19	1	-1	x
Cc1nc2[nH]c(=S)[nH]c(=O)c2nc1C	6	20	-1	2	x
CCOc1ccc(CCN2C(=S)N([C@@H](Cc3ccc(O)cc3)CN3CCC[C@@H]3CN3C(=S)NC[C@@H]3Cc3ccc(O)cc3)C[C@@H]2Cc2ccc(O)cc2)cc1	-1	-1	x	x	x
Cc1cc(C)c2c(NC(=O)CCl)nn(C)c2n1	-1	40*	-10	3	i
COc1ccc(C(=O)Cn2c3ccccc3n3nc(CCC(=O)O)c(=O)nc23)cc1OC	2	44*	-6	0	x
O=C(c1cccc(S(=O)(=O)Nc2ccc(F)cc2)c1)N1CCC1	-7	-14	7	5	x

Compound activity (PubChem)
